Screens: PubChem BioAssay, National Center for Advancing Translational Sciences (NCATS)
TRHR enhancer: allosteric enhancers of human TRH receptor; P34981; TRHR cells, fluo-8 calcium fluorescence, EC20 TRH enhancement; enhancement, % at 2 µM; actives 0.66% (n = 360,000); in the data active means enhancement above about 30%; further: 0% is about no effect
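Enhancer read-out: after compound pinning and an initial kinetic agonist-mode read, an EC20 of TRH (10 nM final) was injected and fluo-8 calcium signal (Ex 480/Em 530) followed at 1 s/cycle for 100 cycles in TRHR-expressing cells.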
D1 ag: activates the human D1 dopamine receptor; HEK293 T-REx D1 cells, calcium flux, agonist mode; P21728; activation, % at 2 µM; actives 1% (n = 360,000); further: 0% is about no effect
Target sequence (P21728 whole entry, looked up): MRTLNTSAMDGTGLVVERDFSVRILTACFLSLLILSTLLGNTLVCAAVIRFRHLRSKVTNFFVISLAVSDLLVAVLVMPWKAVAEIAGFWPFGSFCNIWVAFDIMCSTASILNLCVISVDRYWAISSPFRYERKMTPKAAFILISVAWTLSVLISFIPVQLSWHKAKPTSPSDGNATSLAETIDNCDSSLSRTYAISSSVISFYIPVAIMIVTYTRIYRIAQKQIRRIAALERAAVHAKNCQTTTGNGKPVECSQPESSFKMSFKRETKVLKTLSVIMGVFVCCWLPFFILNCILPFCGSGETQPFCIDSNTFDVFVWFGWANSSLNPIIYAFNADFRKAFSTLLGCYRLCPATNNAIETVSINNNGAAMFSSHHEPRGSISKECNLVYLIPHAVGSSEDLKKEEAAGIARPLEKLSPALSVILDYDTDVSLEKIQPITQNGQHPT
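Tetracycline-induced HEK293 TREx D1 cells, force-coupled to calcium signalling, were dye-loaded with a no-wash calcium kit. Compound was pin-added after a 10 s baseline. Fluorescence was read kinetically at 1 cycle/s for 180 s, with calcium rises flagged as agonism.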
GRP78 ERSR act: ER stress response induction in glioma; actives 0.02% (n = 420,000); Potency, µM, for the others: at the highest dose activation, most hits filed as activators; U87-MG GRP78 promoter luciferase reporter, 16 h; AID 602332; active means well fitted activation curve with a large enough effect; further: potency means the concentration at half of the fitted maximal effect; series mostly up to about 76 µM; % of control where 0% means no effect; nearly all actives have a fitted effect of over 35% in size
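ERSR induction read as luciferase luminescence (Bright-Glo, 10 min at room temperature) in stably transfected human U87-MG glioma cells exposed to compounds for 16 h, using GRP78 as sensor.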
D1 potentiator: enhances dopamine response at the human D1 receptor | P21728 | HEK293 TREx D1 cells, calcium flux, dopamine EC20 potentiation | potentiation, % at 10 µM | actives 0.036% (n = 360,000) | AID 504651; in the data active means potentiation above about 30%; further: 0% is about no effect
D1 antagonist: human D1 dopamine receptor antagonism. P21728. HEK293 TREx D1 cells, calcium flux, dopamine EC80; stronger effect = lower value. activity change, negative = inhibition, % at 10 µM. actives 3.2% (n = 360,000). AID 504652; in the data active means activity change below about -30%; further: on the % scale 0 is the no-effect control and ±100 the full control effect
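Tetracycline-induced HEK293 T-REx cells with force-coupled D1 receptor were loaded with a no-wash calcium dye. Compound was added after a 10 s baseline and read kinetically for 180 s; EC80 dopamine was then added and calcium flux followed another 180 s.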
TRHR ag: TRH receptor (human) agonism; actives 0.18% (n = 360,000); TRHR cells, calcium flux fluo-8, FDSS agonist mode; activation, % at 2 µM; AID 493084; further: 0% is about no effect
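In this calcium-flux screen, cells bearing human TRHR are dye-loaded with fluo-8, baselined for 10 cycles, then exposed to library compounds; positive kinetic calcium responses during the agonist phase mark hits, with TRH as control.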
* = called active by the depositor; ? = inconclusive; . = no result shown; ! = not confirmed by another sample. Shown are actives, neighbours in structure and some others; about 4% of the full set was active somewhere. Unless noted, no stated cut-off is given here; in the data, active means activation above about 30%; inactive means the rest.

SMILES	TRHR enhancer	D1 ag	GRP78 ERSR act	D1 potentiator	D1 antagonist	TRHR ag
O=C(Nc1ccccc1)c1ccc(-c2ccccc2)s1	1	51*	-9%	-2	-12	1
Cc1ccc(S(=O)(=O)N2CCCCC2)cc1NC(=O)C1CCC1	4	7	-1%	.	-34*	0
CC(=O)c1c(C)[nH]c(C(=O)Nc2cc(F)ccc2C)c1C	0	1	0%	-4	15	-1
CCOC(=O)N1CCC(Nc2nc(OC)nc(OC)n2)CC1	0	2	-3%	-8	7	0
COc1ccc(-c2coc3cc(O[C@@H]4O[C@H](CO)[C@@H](O)[C@H](O)[C@H]4O)c(OC)cc3c2=O)cc1	.	.	0%	.	.	.
CC(C)N(c1ccccc1)c1ccc(NC(=S)NCCN(C)C)cc1	-4	34*	-5%	-4	8	2
N=c1n(CC(=O)c2ccc(Br)s2)c2ccccc2n1Cc1ccccc1	-5	49*	-5%	-3	-20	3
Cn1nnnc1SCC1=C(C(=O)O)N2C(=O)[C@@H](NC(=O)[C@@H](O)c3ccccc3)[C@@H]2SC1	.	.	-2%	.	.	.
CCOC(=O)C1CCCN(S(=O)(=O)c2ccc3c(c2)N(C)C(=O)CC(=O)N3C)C1 (configuration not stated)	0	2	-2%	0	-45*!	0
COc1ccccc1OCc1cc(C(=O)N2CCCC(OCc3cccnc3)C2)no1 (configuration not stated)	-6	5	6%	-2	-36*	-1
CCCC(=O)n1nc(-c2cccnc2)nc1NCc1ccccc1	-1	1	0%	-4	-42*!	0
O=C(COC(=O)c1cc(Cl)ccc1[N+](=O)[O-])NCc1ccc(Cl)cc1Cl	39*	1	-4%	10	-11	0
Cc1ccc(C)c(N2CCN(CCCNC(=O)c3cnn(-c4ccc(F)cc4)c3C3CCN(C(=O)OC(C)(C)C)CC3)CC2)c1	-6	4	-2%	-4	-32*	-1
COC(=O)c1ccc(NC(=S)NCCc2ccccc2C)cc1	-4	23	-3%	-5	-36*	1
CCc1ccc(CNC(=O)c2ccc3nc(SCc4ccc(F)cc4)n(C)c3c2)cc1	7	40*	0%	0	3	0
CCCCC(=O)Nc1nc2c(OC)cc([N+](=O)[O-])cc2s1	-3	2	1%	-8	-34*	0
O=C(Nc1nc(-c2ccccc2Cl)cs1)c1cccnc1	-4	4	-3%	-4	-41*	-1
O=C1/C(=C\c2c(NCCOCCO)nc3ccccn3c2=O)SC(=S)N1Cc1ccco1	1	138*	-5%	-3	7	33*
CC(Cc1cccnc1)NC(=O)c1cc(COc2c(F)cccc2F)on1 (configuration not stated)	4	5	1%	3	6	0
CC(=O)NC(CCS(C)(=O)=O)C(=O)Nc1cc(C)ccc1C (configuration not stated)	-3	6	-6%	-8	13	1
O=C(Cc1ccc(F)cc1)Nc1nc(-c2ccc(F)cc2)cs1	-13	4	-2%	-6	2	1
N=C(N)SCc1ccc(Cl)cc1Cl	1	34*	-7%	2	6	-3
Cc1ccc(NC(=O)CSc2nc(-c3cccs3)nc3cc(=O)[nH]n23)cc1C	-5	2	-2%	-3	-6	-1
COc1ccc(/C=C(/C#N)c2nc(-c3cc4ccccc4oc3=O)cs2)cc1	-6	2	-2%	-2	2	1
CNCC/C=C1/c2ccccc2CSc2ccccc21	0	19	-7%	-27	-51*	1
SMILES	TRHR enhancer	D1 ag	GRP78 ERSR act	D1 potentiator	D1 antagonist	TRHR ag
O=C(Nc1ccccc1)C1=C[C@@H](c2coc3ccccc3c2=O)C[C@@H](OCc2ccc(CO)cc2)O1	0	-3	3%	-4	-37*	0
CC1=C(C(=O)Nc2cccc(C(F)(F)F)c2)C2(CCCCCC2)OC1=O	6	32*	-1%	-4	-27	-1
CCCCn1c(CNC(=O)c2ccc(OC)cc2)nnc1SCC(=O)Nc1ccccc1	-1	1	-3%	-6	-69*	0
CC1C2CC(C(CN(C)C)/C2=N/O)C1(C)C (configuration not stated)	-3	2	-3%	-5	-51*	1
O=C1NC(c2cccs2)Nc2ccccc21 (configuration not stated)	7	2	-3%	2	10	1
COC(=O)C(/C=N/OCc1ccc([N+](=O)[O-])cc1)NC(=O)c1cccc(Cl)c1 (configuration not stated)	-5	41*	?	-10	-5	6
CCCCOc1ccc(-c2nc(/C=N/c3nccs3)c(O)o2)cc1	-6	8	3%	1	17	0
CCCOc1ccc(NC(=O)CC2C(=O)N(CC)C(=S)N2CCCN2CCN(Cc3ccccc3)CC2)cc1 (configuration not stated)	3	13	-7%	-7	-34*	0
CCN1C(=O)C(=O)N(CC(=O)c2[nH]c(C)c(C(C)=O)c2C)C1=O	2	1	-5%	-3	-9	0
O=C(CCNS(=O)(=O)c1ccc2c(c1)CCN2C(=O)C1CC1)N1CCN(c2ccc(F)cc2)CC1	2	8	-2%	-6	-37*	-1
Cc1cc(C)c(/C=C(\C#N)C(N)=S)c(C)c1	-14	17	-3%	-1	8	1
COc1ccc(/C=C/C(=O)Nc2ccc(-n3nncc3-c3ccccc3)cc2)cc1OC	9	1	-5%	-2	6	1
CC(=O)c1sc(NC(=O)C=C(C)C)nc1C	-2	1	5%	0	12	0
CCOC(=O)CC(NC(=O)Cn1nnc(-c2ccccc2Cl)n1)c1ccc(OC)cc1 (configuration not stated)	12	65*!	-2%	-4	-10	7
Fc1ccc(CNC(=S)Nc2ccc(Cl)cc2Cl)cc1	-6	24	-3%	-12	-38*	1
Nc1nc(CN2CCN(Cc3ccccc3)CC2)nc(Nc2ccccc2)n1	7	2	1%	0	-38*	0
CCCCCCCCCCOC(=O)Cn1c(COc2ccc(Cl)cc2)[n+](C)c2ccccc21	-3	137*	-13%	-12	-42*	0
COc1cc([N+](=O)[O-])ccc1NC(=O)Cc1ccc(C)cc1	-6	-1	-4%	-11	.	0
CCCC(=O)OCCNc1cc(Sc2nc3ccccc3[nH]2)c2nonc2c1[N+](=O)[O-]	-3	0	-16%	-10	-49*	0
COc1ccc(CCNC(=S)Nc2cccc(C)c2C)cc1	-2	1	-5%	-12	-31*	0
